Our source for the inhibition values is PubChem BioAssay AID1029 (Sanford-Burnham Center for Chemical Genomics, 2008).

The campaign covered roughly 110,000 compounds. About 80 (0.07%) were called active. This excerpt belongs to a sample that is enriched for actives. Unmarked numbers belong to inactive results.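 The calls were made as follows: active = inhibition above the mean of the plate negative controls plus 5 SD (cut at about 13% in these data); inactive = the rest.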

For orientation: inhibition means the change of the read-out against control, counted positive when it falls.

This assay can be described thus: inhibitors of macrophage phagocytosis, primary screen, imaging, J774A.1 cells, IgG beads (AID 1029).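 Also: phagocytic index as fraction of beads internalized from green versus red external bead signal; plate controls were DMSO negative control for no effect and cytochalasin-D positive control for full effect.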 To be noted: J774A.1 macrophage IgG-bead phagocytosis, at 5 µM, active compounds read high.
`O=C(CN1CCSCC1)N/N=C/c1ccc(F)cc1F`: the inhibition is 117% (active).

As to `O=[N+]([O-])c1ccc(NCCCO)c(C(F)(F)F)c1`, the inhibition is -3.18%.

As for `O=C(NNC(=S)NCc1ccccc1)c1ccc(OC(F)F)cc1`, the inhibition was -3.86%.

With `CCCOc1ccc(NC(=O)C2OC3OC(C)(C)OC3C3OC(C)(C)OC23)cc1` (stereo unspecified), the inhibition is -11.4%.

As for `CCn1ncc(CNC(=O)C2(C)CC2(Br)Br)c1C` (stereo unspecified), the inhibition is -2.71%.

Regarding `CNC(=S)N/N=C/c1ccc(OCc2ccccc2)c(Br)c1`, the inhibition was -0.67%.

On to `CCCCCNC(=O)c1cccnc1SCC(=O)Nc1ccccc1OC`, for which the inhibition is -7.81%.

Consider `CCCCOc1ccc(C(=O)N/C(=C/C=C/c2ccccc2)C(=O)N2CCOCC2)cc1`, for which the inhibition is -6.1%.

`Cn1cc(C(=O)NCc2ccccc2F)cn1`: the inhibition is 1.49%.

`Cc1ccc(C(=O)Oc2coc(CSc3nnc(NC(=O)c4cccs4)s3)cc2=O)cc1C`: the inhibition was -0.5%.

As for `COc1ccc2c(CC(=O)OCC(=O)Nc3ccccc3[N+](=O)[O-])coc2c1`, the inhibition is -0.7%.

As to `CC(C)CNC(=S)Nc1ccc(F)cc1`, the inhibition was -3.14%.

Regarding `Cc1nn(-c2ccccc2)c2c1C(c1cccc([N+](=O)[O-])c1)N(c1ccccc1)C(=O)N2` (stereo unspecified), the inhibition is -9.61%.

Take `CCc1ccc(-c2cc(C(=O)NN3CCN(C)CC3)c3ccccc3n2)cc1`: the inhibition is -2.84%.

Take `COc1cc2c(cc1OC)C(Nc1ccc(S(N)(=O)=O)cc1)=NC(C)(C)C2`: the inhibition is -2.77%.

With `COc1cc(CCC(=O)OCC(=O)Nc2cccc(S(N)(=O)=O)c2)cc(OC)c1OC`, the inhibition is -3.93%.

With `Cc1ccc(NC(=O)CC2S/C(=N/N=C3\CCCc4ccccc43)NC2=O)cc1` (stereo unspecified), the inhibition is -6.09%.

Consider `COC(=O)c1c(NC(=O)CN2CCN(S(=O)(=O)c3ccccc3[N+](=O)[O-])CC2)sc2c1CCC(C)C2` (stereo unspecified), for which the inhibition was -4.89%.

`Cc1ccc(CC(=O)Nc2ccc(OC(F)F)c(Cl)c2)cc1C`: the inhibition is -0.42%.

Take `CC(C)(C)NCCCOc1ccc(Cl)cc1C(C)(C)C`: the inhibition was -2.22%.

`CCc1ccc(C2N3CC4([N+](=O)[O-])CN2CC([N+](=O)[O-])(C3)C4(C)C)cc1` (stereo unspecified): the inhibition is -13.9%.

Turning to `CC(C)(C)C1CCC(=NNC(=O)c2cc(-c3ccccc3)n[nH]2)CC1` (stereo unspecified), the inhibition was 0.48%.

Regarding `Cc1nc(-c2ccccc2)cn2c1nc1ccccc12`, the inhibition was -5.21%.

Regarding `COc1ccccc1N1CCN(CC(=O)NC(=O)NCc2ccco2)CC1`, the inhibition is -5.49%.

In the case of `Cc1nn(Cc2ccc(Cl)cc2)c(Cl)c1/C=N/NC(=O)c1cccnc1`, the inhibition is -2.24%.

For `C=CCn1c(CCNC(=O)c2cccs2)n[nH]c1=S`, the inhibition is -0.81%.
